# Most compounds without a hit are left out; they make up all but 7.5% or so of the library.
# Rab9 prom act = activates the Rab9 promoter; Huh7 Rab9 promoter-luciferase reporter, luminescence, 24 h; Potency, µM (doses to about 9.22 µM), inactives show at the highest dose activation, negative = inhibition, hits mostly activators; 320,000 tested, 2.8% active; further: % of control where 0% means no effect; nearly all actives have a fitted effect of over 60% in size
#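 Rab9 promoter-driven luciferase in stably transfected Huh7 cells; 1500 cells/well rested 2 h, exposed to compound in DMSO for 24 h at 37 °C, 5% CO2. Luminescence read 10 min after adding luciferase reagent at ambient temperature.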
# SMN2 splice up = enhancers of SMN2 splice variant expression; HEK293 SMN2-luciferase splicing reporter, luminescence, 30-36 h; Potency, µM (doses to about 46.1 µM), inactives show top-dose activity change, positive = activation, usual class: activators; 210,000 tested, 2.8% active; further: % of control where 0% means no effect; nearly all actives have a fitted effect of over 55% in size
#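 HEK293 cells carry an SMN2 […]–luciferase reporter in which exon 7 inclusion puts luciferase in frame. Cells were plated 10-12 h before compound addition, then incubated 30-36 h at 37C. ONE-Glo luminescence was read; sodium butyrate at 4.5 mM final served as control.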
# NPC1 prom act = activators of NPC1 promoter | Potency, µM (top dose mostly 9.22 µM), for inactives: at the highest dose activation, hits mostly activators | 320,000 tested, 2.4% active | Huh7 NPC1 promoter luciferase reporter, 24 h; further: % of control where 0% means no effect; nearly all actives have a fitted effect of over 60% in size
#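 Luminescence read-out of NPC1 promoter-driven luciferase in stably transfected Huh7 cells; compounds delivered in DMSO and left 24 h at 37C, 5% CO2, qHTS titration format.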
# FLuc counter = inhibits or activates purified firefly luciferase, miR-21 counter-screen; 360,000 tested, 6.9% active; P08659; AID 588342; Potency, µM (series often up to 57.5 µM), for inactives: at the highest dose activity change, negative = inhibition, usual class: inhibitors; purified FLuc, Km substrates, luminescence inhibition;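 further: plate controls were vehicle for no effect and reference inhibitor for full effect; nearly all actives have a fitted effect of over 55% in size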
# Target sequence (P08659 whole entry, looked up): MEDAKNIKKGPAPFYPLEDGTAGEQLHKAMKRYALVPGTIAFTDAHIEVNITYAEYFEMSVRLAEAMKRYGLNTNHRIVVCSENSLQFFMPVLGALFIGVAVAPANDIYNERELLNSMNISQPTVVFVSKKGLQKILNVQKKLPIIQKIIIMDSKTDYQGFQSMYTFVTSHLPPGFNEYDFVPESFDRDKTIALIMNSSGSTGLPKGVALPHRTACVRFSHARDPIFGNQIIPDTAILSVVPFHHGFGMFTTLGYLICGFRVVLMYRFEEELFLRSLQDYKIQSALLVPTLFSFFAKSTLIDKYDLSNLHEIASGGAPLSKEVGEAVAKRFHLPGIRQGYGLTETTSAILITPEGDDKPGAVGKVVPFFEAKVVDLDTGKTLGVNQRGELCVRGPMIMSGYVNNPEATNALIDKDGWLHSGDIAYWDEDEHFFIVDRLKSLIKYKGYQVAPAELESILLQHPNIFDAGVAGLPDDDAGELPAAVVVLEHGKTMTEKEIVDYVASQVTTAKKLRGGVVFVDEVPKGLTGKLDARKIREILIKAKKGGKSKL
#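 Purified P. pyralis luciferase (10nM final) with 10uM D-luciferin and 10uM ATP (Km levels) in 50mM Tris acetate pH 7.5, 10mM Mg acetate, 0.01% Tween-20, 0.05% BSA; qHTS 6-point titration, ~60 µM downward; luminescence read.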
# ELG1 genotoxic = induces genotoxicity in HEK293T cells with luciferase-tagged ELG1; HEK293T ELG1-luciferase reporter, luminescence, 16 h; Potency, µM (top dose mostly 46 µM), for the others: at the top dose activity change, positive = activation, actives largely listed as activators; 330,000 tested, 1.3% active; further: % of control where 0% means no effect; nearly all actives have a fitted effect of over 60% in size
#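 HEK293T cells expressing luciferase-tagged ELG1 were treated with compound or DMSO for 16 hr at 37°C. Luciferase activity was then read after 30 min with ONE-Glo at room temperature; rising signal flags genetic stress.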
# KinaseGlo FLuc = Kinase-Glo luciferase inhibition (counter-screen); Q27757; Kinase-Glo luciferase, ATP luminescence, 8 min; Potency, µM (top dose mostly 38.3 µM), without a hit: top-dose activity change, negative = inhibition, hits mostly inhibitors; 200,000 tested, 0.28% active; further: on the % scale 0 is the no-effect control and ±100 the full control effect; nearly all actives have a fitted effect of over 60% in size
#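 Light output from Kinase-Glo luciferase with luciferin and 10 uM ATP in 50 mM imidazole pH 7.2, KCl, MgCl2, Tween 20, BSA; compound pin-delivered, 8-min ambient incubation, then luminescence read.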
# * = called active by the depositor; ? = inconclusive; · = not tested or not shown; [ ] = another dose, or the depositor's remark. The call rests on the fitted dose curve; in most records, active means well fitted curve in the direction sought with a large enough effect; inconclusive means small, poorly fitted or top-dose-only effect, or another doubt; inactive means no such curve, though single readings can be large; an effect the other way counts as inactive or inconclusive. Potency means the concentration at half of the fitted maximal effect.
SMILES,Rab9 prom act,SMN2 splice up,NPC1 prom act,FLuc counter,ELG1 genotoxic,KinaseGlo FLuc
Cc1cc(C)n2nc(SCC(=O)Nc3cccc(C(F)(F)F)c3)nc2n1,·,-36.0%,·,2.8%,·,·
O=C(COC(=O)Cn1cnc2ccccc21)Nc1cc2c(cc1Cl)C(=O)c1ccccc1C2=O,2.82µM*,17.8µM*,3.16µM*,?,?,-4.7%
O=C(NC(=S)Nc1cc(Cl)ccc1N1CCOCC1)c1ccc(-c2cccc(Cl)c2)o1,-10.9%,1.4%,-7.1%,0.4%,3.2%,4.3%
COc1ccc(OC)c(NC(=O)CN2C(=O)COc3ccc(S(=O)(=O)NC4CCCC4)cc32)c1,·,·,·,-6.7%,·,·
O=C(Nc1ccc2oc(=O)ccc2c1)c1ccc2ccccc2c1,?,·,?,9.53µM*,9.0%,·
CC(C)(C)NC(=O)N1CCC(C(=O)O)CC1,·,·,·,0.5%,·,·
O=C(CN(C(=O)c1csnn1)c1ccc2c(c1)OCCO2)NCc1ccccc1,12.3%,·,11.5%,-4.0%,8.8%,·
O=C(Nc1ccccc1-c1nc2ccccc2s1)c1cccnc1,-8.2%,1.6%,-3.2%,3.6%,-2.1%,5.3%
O=C(N/N=C/c1ccsc1)c1cc(-c2ccncc2)nc2ccccc12,-11.4%,7.4%,-16.8%,?,5.5%,-2.6%
c1csc(-c2nc(-c3ccc(-c4ccon4)s3)no2)c1,0.355µM*,·,0.562µM*,0.601µM*,2.31µM*,·
O=C(Cc1cc(=O)[nH][nH]1)N/N=C/C(Cl)=C/c1ccccc1,1.4%,?,2.6%,23.9µM*,-0.1%,3.0%
Cc1cc(C)n(CCc2nc(-c3ccc(F)cc3)cs2)n1,5.8%,·,-1.3%,-18.9%,-2.3%,1.4%
NC(=O)c1ccc(F)cc1,-3.5%,-0.6%,0.7%,0.9%,2.2%,-3.3%
COc1cc(/C=N/n2cnnc2)ccc1OCc1ccc(C)cc1,12.5%,20.8%,4.6%,?,23.1µM*,1.3%
CC(SCc1cc(=O)n2c([nH]c3ccccc32)c1C#N)C(=O)O (configuration not stated),-7.2%,-15.8%,4.8%,?,-3.8%,9.7%
COCc1cc(=O)n2c([nH]c3ccccc32)c1C#N,8.1%,?,-0.6%,19µM*,18.8%,-8.7%
OC(COc1ccccc1)CN1CCOCC1 (configuration not stated),6.6%,13.9%,-5.9%,11.6%,1.3%,2.7%
Cc1c(C(=O)N(CCO)Cc2ccccc2)oc2c(F)cccc12,?,·,?,16.9µM*,?,·
Nc1nn(-c2ccccc2)c2ccc([N+](=O)[O-])cc12,-0.9%,·,12.2%,16.9µM*,10.7%,·
Cc1cc(C)n2cc(CSCc3ccco3)nc2n1,1.9%,1.6%,-1.7%,0.9%,4.6%,3.7%
Cc1cccc(/C=C2\Sc3ccc(C(=O)N4CCC(C(N)=O)CC4)cc3N(C)C2=O)c1,-5.9%,·,-20.4%,19µM*,-9.2%,·
O=C(COC(=O)C1CCC1)NCc1ccc(Cl)cc1Cl,2.1%,·,-0.2%,16.9µM*,12.0%,·
Cc1cc(C)c(S(=O)(=O)N2CCC(n3c(C(F)(F)F)nc4cccnc43)CC2)c(C)c1,·,·,·,-10.6%,·,·
Cc1ccc(NC(=O)Cn2nnc3ccccc32)cc1,3.55µM*,·,?,16.9µM*,?,-0.4%
COc1ccc(OC)c(N/C(C)=C/C(=O)c2ccccc2)c1,3.55µM*,187.8%,3.98µM*,0.849µM*,?,-4.3%
SMILES,Rab9 prom act,SMN2 splice up,NPC1 prom act,FLuc counter,ELG1 genotoxic,KinaseGlo FLuc
O=C(O)c1cc(-c2cccc3ccccc23)nc2ccccc12,-2.4%,·,1.3%,26.9µM*,-6.9%,·
COCc1cc(=O)n2[nH]c(C(C)(C)C)cc2n1,2.8%,·,0.7%,-5.4%,0.1%,·
COc1ccc2oc(C(=O)NC3CCCCC3)c(C)c2c1,3.16µM*,·,3.16µM*,5.36µM*,3.66µM*,·
CCOC(=O)c1ccccc1NC(=O)Cc1c(C(=O)O)n(C)c2ccccc12,-1.4%,·,-5.8%,2.3%,-1.9%,·
COc1cccc(/C=C2\SC(=S)N(CC(=O)N(C)C3CCS(=O)(=O)C3)C2=O)c1 (configuration not stated),-2.1%,·,-1.2%,10.7µM*,4.6%,·
CCN=C1NN=C(c2cc(C)n(Cc3ccco3)c2C)CS1,-18.8%,-81.6%,-19.7%,0.213µM*,?,-2.0%
CCc1ccc(S(=O)(=O)c2nnn3c2nc(Nc2ccc(F)cc2)c2cc(Cl)ccc23)cc1,·,-9.4%,·,-2.1%,·,·
O=C(O)c1cc(-c2ccc(-c3ccccc3)cc2)nc2cc3ccccc3cc12,·,-1.3%[9.22 µM],·,·,·,-4.4%[7.66 µM]
COC(=O)c1nc(NC(=S)NC(=O)c2cccs2)sc1C,?,·,?,10.7µM*,?,·
O=C(NCCc1ccc(Cl)cc1)c1cccc(NC2=NC3CS(=O)(=O)CC3S2)c1 (configuration not stated),0.5%,·,-1.7%,16.9µM*,-0.1%,·
O=C(NC1CC(=O)N(c2ccccc2)C1)c1ccc(S(=O)(=O)N2CCCC2)cc1 (configuration not stated),·,·,·,-0.8%,·,·
COC(=O)[C@H](Cc1ccccc1)NC(=O)O[C@@H]1C(=O)c2cc(OC)ccc2O[C@H]1c1cccc(OC)c1,·,17.9%,·,·,·,0.8%
COc1ccc(Cc2nc3c4cnn(-c5ccccc5F)c4ncn3n2)cc1,·,3.1%,·,?,·,·
CCn1cc(C(=O)N2CCN(c3ccccc3OC)CC2)c(=O)c2cc(S(=O)(=O)N3CCCCC3)ccc21,·,6.3%,·,-6.0%,·,·
O=C(Nc1cccc([N+](=O)[O-])c1)c1ccncc1,-1.2%,-9.5%,-3.9%,0.9%,4.7%,4.6%
O=C(Nc1ccc2nc(SCC(=O)N3CCOCC3)sc2c1)c1ccc(Br)cc1,·,·,·,10.7µM*,·,·
CCCn1cnc2cc(NC(=O)c3ccco3)ccc21,2.82µM*,·,3.55µM*,?,2.91µM*,·
COc1cccc(CSc2ccc(S(=O)(=O)N3CCOCC3)cc2C(=O)NCC2CCCO2)c1OC (configuration not stated),15.0%,·,-2.4%,-7.0%,-0.9%,·
COCCNC(=S)N1CCN(Cc2ccc3c(c2)OCO3)CC1,-0.2%,·,1.2%,-0.2%,-5.6%,·
COc1ccc(-c2nc(C)c(CCNS(=O)(=O)c3cc(C)c(C)cc3C)s2)cc1,·,·,·,-12.0%,·,·
Cc1ccc(NC(=O)Nc2ccc3nc(N4CCN(C)CC4)cc(C)c3c2)cc1F,·,·,·,-1.6%,·,·
CCCN1C(=O)c2ccc(C(=O)Nc3cc(C)ccc3O)cc2C1=O,?,·,2.24µM*,3.38µM*,?,·
C=C(C)Cc1c(C)c(C#N)c2[nH]c3ccccc3n2c1=O,3.4%,·,-2.6%,-4.9%,-6.6%,·
CCOc1cc(C(=O)Nc2c(NC)c3ccccc3oc2=O)cc(OCC)c1OCC,·,1.8%,·,0.7%,·,·
CCOc1ccc(CNC(=O)c2cnc3sc(N(CC)CC)nn3c2=O)cc1,·,·,·,7.0%,·,·

# Screening data deposited in PubChem BioAssay by National Center for Advancing Translational Sciences (NCATS).
